Bioassay records (PubChem BioAssay)
GRIN3A LBD mod – modulates the human NR3A ligand-binding domain. NR3A LBD differential scanning fluorimetry, Tm shift; 0% = protein alone, 100% = glycine-bound protein. 340,000 tested, 2.5% active. Tm shift relative to glycine control, % at 25 µM. AID 1259313;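 active = melting temperature shift of at least 10% of the positive control shift, at one fixed dose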
TMEM16A act – activates or potentiates the mouse TMEM16A chloride channel; Q8BHY3; HEK293 TMEM16A/YFP-H148Q/I152L, iodide quench fluorescence; active compounds read low; B-score at 10 µM; 340,000 tested, 0.3% active;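 active = fluorescence-ratio B-score plate-corrected deviation score at least 3 library SD below zero, with starting fluorescence score within 5 deviations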;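 also: channel opened by trigger with iodide after compound preincubation; score built on the fluorescence ratio of max minus min over baseline; more negative score means more quench and so TMEM16A activation or potentiation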
Target sequence (Q8BHY3 whole entry, looked up): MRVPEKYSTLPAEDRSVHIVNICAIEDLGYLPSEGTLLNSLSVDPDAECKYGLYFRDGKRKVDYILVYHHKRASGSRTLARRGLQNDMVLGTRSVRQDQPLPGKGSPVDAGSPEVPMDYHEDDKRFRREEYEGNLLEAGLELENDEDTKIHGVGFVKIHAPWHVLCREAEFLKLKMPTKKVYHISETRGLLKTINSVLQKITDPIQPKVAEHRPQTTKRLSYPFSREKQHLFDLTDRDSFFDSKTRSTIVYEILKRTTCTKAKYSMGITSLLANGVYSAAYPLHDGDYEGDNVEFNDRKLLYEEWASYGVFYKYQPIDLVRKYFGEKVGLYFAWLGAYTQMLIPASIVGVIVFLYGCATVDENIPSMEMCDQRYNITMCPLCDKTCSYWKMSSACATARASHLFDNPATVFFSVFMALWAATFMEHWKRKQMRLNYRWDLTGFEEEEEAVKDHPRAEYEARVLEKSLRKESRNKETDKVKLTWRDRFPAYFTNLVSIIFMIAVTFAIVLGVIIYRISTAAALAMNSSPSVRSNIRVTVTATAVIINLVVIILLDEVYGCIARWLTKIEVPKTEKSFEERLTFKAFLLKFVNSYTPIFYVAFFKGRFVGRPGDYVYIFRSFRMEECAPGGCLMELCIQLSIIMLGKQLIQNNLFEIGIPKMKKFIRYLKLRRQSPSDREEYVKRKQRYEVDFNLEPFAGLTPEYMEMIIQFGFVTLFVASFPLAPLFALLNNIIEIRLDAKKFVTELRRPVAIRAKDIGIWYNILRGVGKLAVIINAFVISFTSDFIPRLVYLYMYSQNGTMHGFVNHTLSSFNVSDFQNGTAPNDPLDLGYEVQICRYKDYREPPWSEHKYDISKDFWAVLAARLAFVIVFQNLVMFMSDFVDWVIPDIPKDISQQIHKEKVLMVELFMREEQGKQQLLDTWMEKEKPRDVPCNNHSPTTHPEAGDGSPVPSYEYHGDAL
TMEM16A inh – inhibitors of mouse TMEM16A calcium-activated chloride channel | Q8BHY3 | HEK293 TMEM16A/YFP iodide influx fluorescence, ionomycin | normalized B-score (activity score, 25-100; higher = stronger inhibition) at 10 µM | 310,000 tested, 1.2% active | AID 588511;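 active = ratio plate-corrected score three or more library SD toward inhibition, starting fluorescence score within five deviations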;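 also: score derived from kinetic fluorescence span divided by baseline fluorescence per well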
MPTP inh – permeability transition pore inhibition | isolated mouse mitochondria, Ca2+ swelling absorbance, 30 min | inhibition, % at 10 µM | 360,000 tested, 1.4% active | AID 602449;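 active = inhibition of 50% or more, scaled per plate between neutral and stimulator controls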
CRFR2-BP antag – blocks CRF-induced signaling of the CRF-BP/CRF-R2 complex; HEK293 CRF-R2/CRF-BP, CRF-induced calcium fluorescence; inhibition, % at 11.8 µM; 350,000 tested, 0.59% active; AID 588475;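 active = inhibition of the ligand-induced calcium signal above about 50% at the single tested concentration, limit read from the data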
CRFBP-R2 agonist – agonists of human CRF-binding protein/CRF-R2 receptor complex | HEK293 CRF-R2/CRF-BP, calcium dye fluorescence (FLIPR); percent of saturating CRF peptide response | activation, % at 13.2 µM | 350,000 tested, 0.46% active;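 active = activation of at least 50%, plus an integration ratio under a set limit after plate pattern correction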
Rh123 counter – mitochondrial membrane potential, counter-screen | shares compounds with MPTP inh | isolated mitochondria, Rhodamine 123 fluorescence | inhibition, % at 10 µM | 5,000 tested, 78% active; in the data active = inhibition above about 22%
MPTP abs DR – MPTP inhibition, dose response swelling confirmation; shares compounds with MPTP inh; isolated mitochondria swelling, absorbance; IC50, µM; 780 tested, 58% active; AID 651561; in the data active = IC50 below about 20 µM
MPTP cs DR – MPTP inhibitor counter-screen activity, dose response; shares compounds with MPTP inh; isolated mitochondria counterscreen, fluorescence read-out; IC50, µM; 780 tested, 49% active; AID 651564; in the data active = IC50 below about 80 µM
A number is an active result; 0 = inactive; - = not tested or not shown. Shown are actives, neighbours in structure and some others; about 5.1% of the full set was active somewhere.

SMILES	GRIN3A LBD mod	TMEM16A act	TMEM16A inh	MPTP inh	CRFR2-BP antag	CRFBP-R2 agonist	Rh123 counter	others
O=S(=O)(c1cccs1)N1CCN(CC(O)COc2cc(Cl)ccc2Cl)CC1 (stereo unspecified)	0	-14	25	87	0	0	91
OC(COc1ccc2cc(Br)ccc2c1)CN1CCCC1 (stereo unspecified)	0	0	0	87.6	0	0	0	MPTP abs DR=9.43;MPTP cs DR=0
O=C(NCC1CCCO1)Nc1cc(Cl)cc(Cl)c1 (stereo unspecified)	0	0	0	81.9	0	0	88.1
COCCn1c(SC(C)C(=O)Nc2ncc(Cl)cc2Cl)nc2ccccc21 (stereo unspecified)	0	0	0	0	0	0	-
Cc1ccc(-n2ncc3c(N4CCN(c5ccccc5)CC4)ncnc32)c(C)c1	0	0	0	51	0	0	34
N#Cc1ccc(CSc2ccc(S(=O)(=O)N3CCCC3)cn2)cc1	0	0	-	0	0	0	-
CC(C)c1ccc(CNc2ccc3c(c2)ncn3C)cc1	0	0	0	56	0	0	58
CCCN=C1N(C)C[C@@H]2[C@@H]3C(=O)N(Cc4ccccc4)C(=O)[C@@H]3[C@](Cc3ccccc3)(C(=O)OC)N12	0	-	-	0	0	0	-
Cc1nonc1NC(=O)CSc1nc(C23CC4CC(CC(C4)C2)C3)nc2ccccc12	18	0	0	79	0	0	72
Cc1sc2c(=O)n3c(nc2c1C(=O)NC1CCCCC1)CCCCC3	0	0	0	0	0	0	-
O=C(NCc1ccncc1)c1cccc(S(=O)(=O)Nc2ccc(SC(F)F)cc2)c1	0	0	0	0	0	0	-
COc1ccc(C(C)=O)cc1CSc1nc2cc(C(=O)O)ccc2c(=O)n1Cc1ccccc1	0	0	0	0	0	0	-
COCc1c(C#N)c(NCc2cc(OC)c(OC)c(OC)c2)nc(C)c1[N+](=O)[O-]	0	0	25	75	0	0	34
COc1cccc(C(O)c2ncc(-c3ccc(C(F)(F)F)cc3)[nH]2)c1 (stereo unspecified)	-	-	-	0	-	-	-
C[C@H]1CN([C@@H](C)CO)C(=O)CCCn2cc(nn2)CO[C@@H]1CN(C)C(=O)Nc1ccc(C(F)(F)F)cc1	-	-	-	0	0	0	-
O=[N+]([O-])c1ccc(NC(=S)NCCc2ccc(Cl)cc2)cc1	31.1	0	100	88.3	0	0	84.8
Nc1nonc1-n1nnc(C(=O)N/N=C/c2cccs2)c1-c1ccc2c(c1)OCO2	0	0	0	0	0	0	-
S=C(Nc1ccc(Cl)c(Cl)c1)NC1CCCCC1	23	0	0	96	0	0	75
COc1ccc(OC)c(-c2csc(NC(=O)CSc3ccc([N+](=O)[O-])cc3)n2)c1	12	0	0	56	0	0	63
CCOC(=O)Cc1csc(SCC(=O)c2c(N)n(CC(C)C)c(=O)n(C)c2=O)n1	0	0	0	78	0	0	24
COC(=O)C1CCN(S(=O)(=O)CCNC(=O)c2ccc(F)cc2)CC1	0	0	0	0	0	0	-
COc1cc(/C=C(\C#N)c2nc3ccc(C)cc3[nH]2)c([N+](=O)[O-])cc1OC	0	0	0	0	0	0	-
Cn1c(=O)c2[nH]c(COc3ccc(C(C)(C)C)cc3)nc2n(C)c1=O	0	0	0	95.9	0	0	70.1
COc1ccc(Cn2c(C)c(C)c(C#N)c2NC(=O)Nc2cccc(Cl)c2)cc1	0	0	0	74	0	0	70
CC1CCN(c2nc3nonc3nc2Nc2ccc(F)cc2)CC1	0	0	0	73.2	0	0	75.4
SMILES	GRIN3A LBD mod	TMEM16A act	TMEM16A inh	MPTP inh	CRFR2-BP antag	CRFBP-R2 agonist	Rh123 counter	others
COc1ccc(Cn2c(C)c(C)c(C#N)c2NC(=O)Nc2ccc(Cl)cc2)cc1	0	0	0	94	0	0	78
Cc1ccc(F)cc1NCC(=O)Nc1ccc(Br)cc1	0	0	0	71	0	0	72
Cc1cc(F)ccc1S(=O)(=O)N1CCCOC1CNC(=O)C(=O)NCc1ccc2c(c1)OCO2 (stereo unspecified)	0	0	0	0	0	0	-
CCCN(CC(=O)Nc1ccccc1OC)C(=O)CN1C(=O)NC(C)(C)C1=O	-	-	-	0	0	0	-
CNC(=O)COC(=O)c1ccc2c(c1)S(=O)(=O)c1ccccc1C2=O	0	0	0	0	0	0	-
O=C(Nc1nc2ccccc2s1)c1ccc([N+](=O)[O-])o1	0	0	0	0	0	0	-
NC(=S)N/N=C/c1ccccc1O	0	0	0	0	0	0	-
CC1=NN(c2ccccc2)C(=O)/C1=C\c1ccc(Oc2ccc([N+](=O)[O-])cc2[N+](=O)[O-])cc1	0	0	0	79.5	0	0	69.8
CN1C(=O)c2cccc(NCCCCCCN3C(=O)c4ccccc4C3=O)c2C1=O	0	0	0	108.1	0	0	93.9
COc1ccc(CNC(=O)CCC(=O)Nc2nnc(C(F)(F)F)s2)cc1	0	0	0	0	0	0	-
O=c1oc2ccccc2c(NCCO)c1[N+](=O)[O-]	0	0	0	0	0	0	-
COc1ccc(NC(=O)CSc2nc(C)cs2)c([N+](=O)[O-])c1	0	0	-	0	0	0	-
C#CCOCCOCCOCCNc1nc(N2CCOCC2)nc(N2CCN(C(=O)CCCCCCCCCCNC(=O)[C@H]([C@@H](C)CC)n3cc(CCCCN=C(N)N)nn3)CC2)n1	0	0	0	0	0	0	-
O=S(=O)(c1ccc(NC(=S)NCc2ccco2)cc1)N1CCCCC1	0	0	0	78.6	0	0	92.1
O=C(OCc1ccccc1C(F)(F)F)c1ccc(Br)c(S(=O)(=O)N2CCOCC2)c1	0	0	-	0	0	0	-
CC1CCc2nc(NC(=O)CN3CCN(Cc4ccc5c(c4)OCO5)CC3)sc2C1 (stereo unspecified)	0	0	0	56	0	0	0	MPTP abs DR=0;MPTP cs DR=46
CCOc1cc(Br)ccc1S(=O)(=O)N1CC(C)OC(C)C1 (stereo unspecified)	0	0	0	0	0	0	-
O=C(CN1CCCC1)NCC12CC3CC(CC(C3)C1)C2	0	0	0	0	0	0	-
O=C(NNc1ccccc1[N+](=O)[O-])Nc1cccc(Cl)c1	0	0	0	84	0	0	85
Nc1nc(C23CC4CCC(CC(C4)C2)C3)cs1	0	0	0	64	0	0	0	MPTP abs DR=0;MPTP cs DR=0
Cc1ccc(OCC(=O)N(C)CC(=O)Nc2ccc(Cl)c(C(F)(F)F)c2)c([N+](=O)[O-])n1	0	0	-	0	0	0	-
COc1ccc2cc1Oc1ccc(cc1)CC1c3c(cc(OC)c4c3Oc3cc5c(cc3O4)CCNC5C2)CCN1C (stereo unspecified)	0	0	0	78	0	0	0
CSC1=NSC2=NC(=O)/C(=C/c3coc4ccccc4c3=O)C(=N)N12	11	0	0	95	0	313	80
